The panel holds about 83,000 compounds, 20% with a hit somewhere; the sample as a whole holds those more often.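 How to read the values: 0–100, growth inhibition (40 = 60% inhibited); 0, no net growth; -100 to 0, cell death (-40 = 40% of starting cells died; -100 = all dead).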 Unmarked numbers belong to inactive results. Active and inactive are the calls of the source. How the source made its calls: active means growth percent below 10; inactive means the rest.

Test in all cases: NCI-60 one-dose screen, 48 h (100 = growth as untreated, 0 = no growth, -100 = all killed)
Conditions in all cases: 10 µM unless noted

Experiment [1] has as its system NCI-H23 lung.
The subject of experiment [2] is NCI-H226 lung.
Experiment [3] relates to NCI-H322M lung.
In experiment [4] the test system is HOP-62 NSCLC.
In experiment [5] the test system is NCI-H460 lung.
The test system of experiment [6] is HOP-92 NSCLC.
In experiment [7] the test system is NCI-H522 lung.
In experiment [8] the test system is A549/ATCC NSCLC.
For experiment [9], the system named is 786-0 renal.
Experiment [10] has as its system COLO 205 colon.

Consider `COc1cc(/C=C/C(=O)c2cccc(-n3cc(-c4ccc(Cl)cc4)[nH]c3=O)c2)cc(OC)c1OC`, for which the growth in experiment [1] was 52.3%; in experiment [2] it was 81.4%; in experiment [3], 92%; in experiment [4], 86.4%; in experiment [5], 54.7%; in [6] it was 51.5%. The growth in [7] is 16.5%; in experiment [8], 88.6%; in experiment [9], 82.2%.
`COc1ccc(-c2nc3ncccn3c2/C=C/C(=O)c2cc(OC)c(OC)c(OC)c2)cc1`: the growth in [1] was -19.6% (active); in [2], -24.4% (active); in experiment [3], 16.1%; in experiment [4], -12.4% (active); in experiment [5], -79.4% (active); in experiment [6], -0.213% (active). In addition, the growth in experiment [7] was -44.6% (active); in experiment [8] it was 10.2%; in experiment [9], -26% (active).
`O=c1cc(-c2ccc(OCc3ccccc3)cc2)oc2c(I)c(OCc3ccccc3)cc(OCc3ccccc3)c12`: the growth in experiment [1] was 103%; in [2], 90%; in experiment [3], 96.6%; in experiment [4], 125%; in [5] it was 99.2%; in experiment [6], 108%. Moreover, the growth in experiment [7] was 91.5%; in experiment [8] it was 96.4%; in experiment [9] it was 96.8%.
On to `Clc1ccc(-c2nnc(Cn3ccnc3)o2)cc1`, for which the growth was 93.9% in [1]; 102% in [2]; 113% in experiment [3]; 89.3% in experiment [4]; 112% in experiment [5]; 132% in experiment [6]. Further, the growth in experiment [7] was 115%; in experiment [8] it was 100%; in experiment [9], 94%.
Consider `N[C@@H]1CCC[C@H]1NCCCCN1C(=O)c2cccc3cccc(c23)C1=O`, for which the growth in [1] is 80.4%; in [2], 91.9%; in experiment [3], 64.4%; in [4], 81.9%; in [5], 59.8%; in [6] it was 48%. Besides, the growth is 65.8% in experiment [7], 67.4% in experiment [8] and 58% in experiment [9].
`CC(=O)Nc1ccc(C(=O)/C=C/c2ccccc2)cc1`: the growth is 96.1% in experiment [1]; 83.5% in experiment [2]; 88.9% in experiment [3]; 101% in [4]; 98.3% in [5]; 47.8% in experiment [6]. Besides, the growth in experiment [7] is 53%; in [8], 76.3%; in experiment [9] it was 58.3%; in experiment [10], 102%.
Consider `Nc1nc(Nc2ccc(Cl)cc2)nn1S(=O)(=O)c1ccc(-c2ccc(F)cc2)cc1`, for which the growth in experiment [1] is 92%; in [2] it was 84.4%; in experiment [3], 109%; in experiment [4] it was 84.3%; in [5], 70.9%; in experiment [6], 75.7%. The growth in experiment [7] is 75.3%; in experiment [8] it was 71.9%; in [9], 92.1%.
For `CC(=O)c1cc2c(o1)C(=O)c1ccccc1C2=O`, the growth is -33.2% (active) in experiment [1]; -59.1% (active) in experiment [2]; -92.7% (active) in [3]; -57.9% (active) in [4]; -71.8% (active) in experiment [5]; -9.05% (active) in [6]. In addition, the growth is -56.8% (active) in experiment [7], -44.4% (active) in [8] and -93.4% (active) in experiment [9].
For `C/C(Cc1ccc(Cl)cc1)=C(/c1ccc(Cl)cc1)c1ccc(OCCN(C)C)cc1`, the growth in [1] was 73.2%; in experiment [2], 104%; in experiment [3], 91.2%; in [4] it was 99.2%; in experiment [5] it was -46.9% (active); in experiment [6], 72%. In addition, the growth in [7] is 80.6%; in experiment [8], 57.8%; in experiment [9], 61.7%; in [10], -59.2% (active).
Consider `CC(=O)Nc1ccc(-c2cc3c(NCc4ccc(F)cc4)ncnc3s2)cc1`, for which the growth in [1] is 77.5%; in experiment [2] it was 78.4%; in experiment [3], 82.7%; in experiment [4] it was 58%; in [5] it was 77.3%; in experiment [6], 76%. Besides, the growth was 56.6% in experiment [7], 83.9% in experiment [8], 82.7% in experiment [9] and 106% in experiment [10].
Consider `COc1ccc(C2CC(c3ccc4ccccc4c3)=NN2c2nc(O)c(C3=c4cc(Cl)ccc4=NC3=O)s2)cc1` (configuration not stated), for which the growth in experiment [1] was -40.9% (active); in [2], -73.2% (active); in [3], -29.7% (active); in experiment [4] it was -53.8% (active); in experiment [5], -20% (active); in [6] it was -57.2% (active). In addition, the growth in [7] was -82% (active); in [8], -56% (active); in experiment [9], -80.5% (active); in [10], -79.4% (active).
For `Clc1ccc(/C=C/c2nc(Nc3ccc(Cl)cc3)c3ccccc3n2)cc1`, the growth in [1] was 93.1%; in [2], 92.6%; in experiment [3], 96.4%; in experiment [4], 120%; in [5], 103%; in experiment [6], 107%. Moreover, the growth is 90.8% in experiment [7], 102% in experiment [8], 102% in [9] and 112% in experiment [10].
Turning to `O=C1c2cccc3c(-c4ccc(-c5nc6c7ccccc7c7ccccc7c6[nH]5)cc4)ccc(c23)C(=O)N1CCN1CCNCC1`, the growth in experiment [1] was 83.3%; in experiment [2] it was 94.9%; in experiment [3] it was 75.3%; in experiment [4] it was 62.1%; in [5] it was 41.2%; in experiment [6], 86.2%. For the same compound, the growth in experiment [7] is 91.8%; in experiment [8], 70.7%; in [9], 52.4%; in experiment [10], 61.9%.
With `CCCCNC(=O)NS(=O)(=O)c1ccc(N2N=C(c3ccc(C)cc3C)CC2c2ccc(N(C)C)cc2)cc1` (configuration not stated), the growth in [1] was 69.5%; in experiment [2], 82.9%; in experiment [3], 87.4%; in experiment [4], 88.6%; in [5], 39.2%; in experiment [6], 71.5%. The growth in experiment [7] was 50%; in experiment [8] it was 40.6%; in experiment [9], 53.1%; in [10], 75.6%.
Consider `COc1cc2c(cc1OC)-c1ccc3cc4c(cc3c1N(CCCN(C)C)C2)OCO4`, for which the growth is 48.7% in [1]; 57.6% in experiment [2]; 51.3% in experiment [3]; 38% in [4]; 14.6% in [5]; 9.04% (active) in experiment [6]. Moreover, the growth in [7] is 19.5%; in experiment [8] it was 20.2%; in experiment [9], 35%.
As to `CCCCNC(=O)c1cc(NCc2cc(O)ccc2O)ccc1O`, the growth in [1] is 93.4%; in [2], 106%; in [3] it was 91.3%; in experiment [4], 84.4%; in [5], 106%; in [6] it was 67.7%. In addition, the growth was -55.7% (active) in experiment [7], 77.1% in experiment [8], 80.4% in experiment [9] and 108% in [10].
With `Oc1[nH]c2ccccc2c1/C=c1/cc2c(c(-c3ccc(F)cc3)n1)=Nc1ccccc1-2`, the growth is -5.74% (active) in [1]; 19.4% in [2]; 58.7% in [3]; -47.3% (active) in [4]; -23.6% (active) in experiment [5]; -17.9% (active) in [6]. The growth in experiment [7] is -58% (active); in [8], -33.7% (active); in experiment [9], -76.8% (active).
For the compound `OCCCCc1nccc2c1[nH]c1ccccc12`, the growth in [1] was 98.8%; in experiment [2] it was 90.7%; in experiment [3], 88.9%; in experiment [4] it was 95.3%; in experiment [5], 104%; in experiment [6], 104%. Moreover, the growth in [7] was 117%; in [8], 72.6%; in experiment [9] it was 102%.
`CCCc1cc(=O)oc2c3c(c4c(c12)OC(C)(C)C=C4)O[C@@H](C)[C@H](C)C3=O`: the growth in experiment [1] is 61.1%; in experiment [2] it was 89.8%; in experiment [3], 81%; in experiment [4] it was 102%; in [5], 60.5%; in experiment [6], 43.7%. Further, the growth was 71.9% in [7], 64.5% in [8], 72.8% in experiment [9] and 74.8% in [10].
For `COc1ccc(/C(C)=C(\c2ccc(Cl)cc2)c2ccc(OCCN3CCCC3)cc2)cc1F`, the growth was 55.1% in experiment [1]; 69.3% in experiment [2]; 62.2% in [3]; -17.6% (active) in experiment [4]; -55.6% (active) in experiment [5]; 65.8% in experiment [6]. Also, the growth in experiment [7] was 71.1%; in experiment [8], 42.2%; in [9] it was 4.18% (active); in experiment [10], -40.6% (active).
As to `COc1cccc(/C=C2\COc3ccc(O)cc3C2=O)c1OC`, the growth in experiment [1] was 86.6%; in [2], 95.2%; in experiment [3], 90.5%; in experiment [4], 88.4%; in [5], 67.8%; in [6], 86.8%. Further, the growth is 28.7% in experiment [7], 105% in experiment [8], 86.1% in experiment [9] and 92.1% in experiment [10].
For the compound `COc1ccc(C2=NC(=O)NC2c2ccc(OC)cc2)cc1` (configuration not stated), the growth was 68.3% in experiment [1]; 74% in experiment [2]; 132% in experiment [3]; 42.3% in experiment [4]; 72.9% in experiment [5]; 26% in experiment [6]. Moreover, the growth in experiment [7] is 54%; in [8], 82.8%; in [9], 38.6%; in [10], 58.7%.
As for `COc1c(C)cnc(CSc2nc(-c3ccc(C)cc3)cn2-c2ccc(Cl)cc2)c1C`, the growth in [1] was 97%; in experiment [2], 102%; in experiment [3], 80.9%; in experiment [4], 89.5%; in experiment [5], 101%; in experiment [6], 103%. Besides, the growth in [7] is 55.9%; in experiment [8], 88.6%; in [9], 95.3%; in [10], 96%.
Turning to `CS(=O)(=O)c1ccc(-c2[nH]c3ccc(F)cc3c2/C=N/NC(N)=S)cc1`, the growth was 38.1% in experiment [1]; 63.1% in experiment [2]; 48.8% in [3]; 34.2% in [4]; 3.52% (active) in [5]; 55.8% in experiment [6]. Further, the growth is 5.14% (active) in experiment [7], 18.4% in experiment [8] and 40.3% in [9].
In the case of `CCCCCCCSc1ccc(C(=O)O)cc1`, the growth in [1] was 102%; in [2], 97.2%; in experiment [3] it was 99.7%; in experiment [4], 106%; in experiment [5], 104%; in [6], 83.5%. Besides, the results for the growth in [7], in experiment [8] and in experiment [9] were 100%, 98.9% and 100%, respectively.
Take `CC(=O)Nc1nccs1`: the growth was 95% in [1]; 100% in [2]; 88.2% in [3]; 95.6% in experiment [4]; 98.8% in [5]; 89.1% in experiment [6]. Besides, the growth is 87% in experiment [7], 99.3% in [8] and 107% in experiment [9].
As for `COc1cc(NC(=O)c2cc(O)c(CC=C(C)C)c(O)c2)cc2c1O[C@]1(C)CC[C@@H](O)C(C)(C)[C@H]1C2`, the growth was 39% in [1]; 79.4% in experiment [2]; 67.9% in experiment [3]; 31.4% in [4]; 27.2% in experiment [5]; -0.592% (active) in experiment [6]. The growth in experiment [7] was 8.19% (active); in experiment [8], 40.3%; in experiment [9] it was 1.24% (active); in experiment [10], -28.8% (active).

For the origin of these results see PubChem BioAssay (NCI).
